Assay outcomes as filed in PubChem.
In the library only some 19% were active in any assay of this set; here they are far more common.
TDP1 cell CPT – qHTS for Inhibitors of human tyrosyl-DNA phosphodiesterase 1 (TDP1): qHTS in cells in presence of CPT; AID 686979, 2013; 420,000 tested, 12% active; chicken DT40 Tdp1-/-;hTDP1 cells + 20 nM CPT, ATP luminescence, 48 h; Potency, µM (series often up to 46.2 µM), without a hit: at the top dose activity change, negative = growth inhibition, actives largely listed as inhibitors; note: potency is the fitted concentration of half-maximal effect; nearly all actives have a fitted effect of over 55% in size
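Chicken DT40 Tdp1-/- cells stably complemented with human TDP1 were seeded at 400 cells/well in medium containing 20 nM camptothecin, exposed to pin-transferred compounds, and grown at 37 °C for at least 48 hr. Viability was read as ATP luminescence.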
HT1080NT lethal – qHTS for induction of synthetic lethality in tumor cells producing 2HG: qHTS for the HT-1080-NT fibrosarcoma cell line; Potency, µM (doses to about 46.1 µM), inactives show at the top dose activity, negative = less viability, actives largely listed as cytotoxic; HT-1080-NT fibrosarcoma viability, CellTiter-Glo ATP luminescence, 48 h; 360,000 tested, 1.6% active;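 note: NT is the 2HG producing partner of a matched IDH1 knockdown line; potency is the fitted concentration of half-maximal effect; 0% = DMSO-treated cells and -100% = media-only wells without cells; nearly all actives have a fitted effect of over 55% in size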
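Fibrosarcoma NT cells, 750 per well in 5% FBS RPMI, were exposed to compound for 48 hours. Viability: CellTiter-Glo luminescence.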
IL1B secr inh – qHTS for Inhibitors of Inflammasome Signaling: IL-1-beta AlphaLISA Primary Screen | 360,000 tested, 4.7% active | AID 743279, 2014 | activity change, % at 57.5 µM | THP-1 LPS/ATP IL-1B secretion, AlphaLISA, 16 h; hits give low values; in the data active = activity change below about -50%; inconclusive = mostly about -30% to -49%
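Secreted IL-1B measured by AlphaLISA bead assay after 16 h compound exposure of THP-1 cells; compounds (final up to 57.5 uM) added 1 h before LPS (250 ng/mL) and ATP (1.25 mM) stimulation; lower signal means less secretion.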
DT40 TDP1 no CPT – qHTS for Inhibitors of human tyrosyl-DNA phosphodiesterase 1 (TDP1): qHTS in cells in absence of CPT | DT40 Tdp1-/- hTDP1 cells, no CPT, ATP luminescence, 48 h | Potency, µM (top dose mostly 46.2 µM), for the others: at the highest dose activity change, negative = growth inhibition, actives largely listed as inhibitors | 420,000 tested, 15% active | AID 686978, 2013; note: potency is the fitted concentration of half-maximal effect; nearly all actives have a fitted effect of over 55% in size
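Camptothecin absent (DMSO only). Human TDP1-complemented DT40 knockout cells, 400 cells/well, 37 °C for minimum 48 hr; ATP measured via CellTiter-Glo, 30 min dark incubation, luminescence.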
HT1080 IDH1KD tx – qHTS for induction of synthetic lethality in tumor cells producing 2HG: qHTS for the HT-1080-IDH1KD cell line. HT-1080 IDH1 knockdown viability, ATP luminescence, 48 h. AID 686971, 2013. 360,000 tested, 2% active. Potency, µM (top dose mostly 46.1 µM), for the others: at the top dose activity, negative = toxicity, hits mostly cytotoxic;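 note: potency is the fitted concentration of half-maximal effect; 0% = DMSO wells and -100% = cell-free medium wells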
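Assay cells: HT-1080 with IDH1 knockdown, 750 per well, RPMI/5% FBS. Exposure: 48 h at 37 °C following 2 h pre-incubation. Read: CellTiter-Glo luminescence; fitted concentration-response, curve class assigned.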
Numbers without * were called inactive; ? = inconclusive; nt = not tested or not shown; [ ] = dose if it differs, or a comment. Unless noted, calls come from the whole dose curve; as a rule, active = well fitted curve in the direction sought with a large enough effect; inconclusive = small, poorly fitted or top-dose-only effect, or another doubt; inactive = no such curve, though single readings can be large; an effect the other way counts as inactive or inconclusive. Unless noted, % is set by controls: 0 for no effect and ±100 for the full control effect.

SMILES	TDP1 cell CPT	HT1080NT lethal	IL1B secr inh	DT40 TDP1 no CPT	HT1080 IDH1KD tx
COC(=O)CC1(C(=O)OC)Oc2ccc(Br)cc2C(=O)N1c1cc(Cl)cc(Cl)c1 (configuration not stated)	?	?	-29	?	-2%
COc1ccc(CCNC(=O)C(NC(=O)OCc2ccccc2)C(C)C)cc1OC (configuration not stated)	4%	-4%	-8	-19%	-10%
NC(COCc1ccccc1)c1csc(NC(=O)Nc2cccc(C(F)(F)F)c2)n1 (configuration not stated)	21µM*	?	-55*	?	?
COc1ccc(/C=C/C(=O)NCC2Cc3cccc(-c4nc(C)cnc4C)c3O2)cc1OC (configuration not stated)	9%	nt	nt	-4%	nt
COc1cc(Oc2ccccc2)nc(N)n1	2%	-10%	0	-13%	1%
COc1cc(OC)cc(C(=O)Nc2nc(CC(=O)NCCc3ccccc3)cs2)c1	?	-2%	?	?	1%
N#Cc1c(-c2ccccc2)c(-c2ccccc2)nn(CC(=O)NNC(=O)Nc2ccc(Cl)c(Cl)c2)c1=O	?	21µM*	8	?	15µM*
Cn1cnc([N+](=O)[O-])c1Sc1ncn[nH]1	18µM*	0%	0	16µM*	-7%
Cc1ccc2[nH]nc(C(=O)N3CCOc4ccc(CN5CCc6sccc6C5)cc4C3)c2c1	-4%[9.04 µM]	nt	nt	?	nt
COc1ccc(N2C(=O)Cc3cc(OC)c(OC)cc3C2c2ccc(F)cc2)cc1 (configuration not stated)	23µM*	nt	nt	?	nt
COC(=O)C/C=N/N=C1/NC(=O)/C(=C/C(=O)O)S1	-13%	-1%	13	-7%	15%
CC1=NN(C(N)=S)C(=O)C1N=Nc1ccccc1C(=O)O (configuration not stated)	-5%	0%	-4	-12%	-8%
Cc1ccc(-c2cc(-c3ccc4c(c3)NC(=O)CO4)nc3c2COc2ccc(C)cc2-3)cc1	?	nt	nt	2.1µM*	nt
CCOC(=O)c1sc(NC(=O)C2c3ccccc3Oc3ccccc32)c(C#N)c1C	12µM*	nt	nt	16µM*	nt
NC(=O)c1ccccc1NC(=O)CSc1nc2c(c(=O)[nH]1)CCCC2	?	12µM*	20	?	16µM*
Cc1ccc(OCc2cc(C(=O)N(C)C3CCCc4ccccc43)no2)cc1C (configuration not stated)	?	?	-3	-71%	?
Cc1ccc(-n2c(C)cc(C(=O)COC(=O)c3c(C)noc3C)c2C)cc1	9.2µM*	-24%	-58*	9.2µM*	-21%
